Measured values as given in PubChem BioAssay (EPA / NIEHS).
Where a structure was tested more than once in an assay, its records may differ in their call. The source made the active and inactive calls. How the source made its calls: active means hit-call score of the fitted dose curve at least 0.9, where 1 is the maximum; inactive means score below 0.9.

What was measured:
Details in all cases: mRNA level, 48 h; actives raise or lower the signal
[1] = read-out: Cytochrome P450 3A4 (Homo sapiens) (UniProt P08684); experiment: LTEA_HepaRG_CYP3A4: Life Technologies and Expression Analysis (LTEA) Assay for CYP3A4 using HepaRG (AID 2283487)
Method in brief: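 In a human hepatic line (HepaRG), duplicate wells were treated 48 h with up to 100 uM chemical in half-log dilutions. Endpoint: CYP3A4 mRNA induction or loss relative to 0.5% DMSO vehicle, by qRT-PCR.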

[2] = read-out: DNA damage-inducible transcript 3 (DDIT3), DDIT3 (gene 1649); experiment: LTEA_HepaRG_DDIT3: Life Technologies and Expression Analysis (LTEA) Assay for DNA damage-inducible transcript 3 (DDIT3) using HepaRG (AID 2283488)
Method in brief: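 qRT-PCR readout (Fluidigm TaqMan), housekeeping-normalized to ACTB, GAPDH, POLR2A. HepaRG cells, 48 h exposure, 8-point half-log series from 100 uM in 0.5% DMSO, duplicates. Gain or loss of signal fitted against DMSO baseline.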

[3] = read-out: Pro-epidermal growth factor (Homo sapiens) (UniProt P01133); experiment: LTEA_HepaRG_EGF: Life Technologies and Expression Analysis (LTEA) Assay for Epidermal growth factor (EGF) using HepaRG (AID 2283489)
Method in brief: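 EGF expression changes in human HepaRG cells are scored by bidirectional fitting relative to 0.5% DMSO controls. Chemicals are tested at eight half-log concentrations up to 100 uM for 48 h in serum-free induction medium.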

[4] = read-out: Ezrin (EZR), EZR (gene 7430); experiment: LTEA_HepaRG_EZR: Life Technologies and Expression Analysis (LTEA) Assay for Ezrin (EZR) using HepaRG (AID 2283491)
Method in brief: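 Gain or loss of EZR mRNA is scored relative to 0.5% DMSO in human HepaRG cultures treated 48 h with test chemicals in duplicate, eight half-log concentrations from 100 uM.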

CYP3A5 (gene 1577) = experiment: LTEA_HepaRG_CYP3A5: Life Technologies and Expression Analysis (LTEA) Assay for CYP3A5 using HepaRG (AID 2283493)
Method in brief: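 qRT-PCR read-out: CYP3A5 transcript in HepaRG lysates, housekeeping-normalized (ACTB/GAPDH/POLR2A), fitted bidirectionally against 0.5% DMSO baseline. Exposure 48 h, eight half-log concentrations up to 100 uM, duplicates.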

[5] = read-out: Fatty Acid-Binding Protein 1 (FABP1), FABP1 (gene 2168); experiment: LTEA_HepaRG_FABP1: Life Technologies and Expression Analysis (LTEA) Assay for Fatty Acid-Binding Protein 1 (FABP1) using HepaRG (AID 2283494)
Method in brief: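 Values reflect bidirectional concentration-response fitting of FABP1 mRNA change against 0.5% DMSO controls. Human HepaRG cultures received eight half-log doses (top 100 uM) for 48 h; expression quantified by TaqMan qRT-PCR with housekeeping-gene normalization.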

[6] = read-out: Cytochrome P450 4A22 (Homo sapiens) (UniProt Q5TCH4); experiment: LTEA_HepaRG_CYP4A22: Life Technologies and Expression Analysis (LTEA) Assay for Cytochrome P450 4A22 (CYP4A22) using HepaRG (AID 2283495)
Method in brief: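 Cryopreserved HepaRG cells, plated and cultured 48 h, then switched to serum-free induction medium and treated 48 h (duplicates, up to 100 uM, half-log steps, 0.5% DMSO). Expression change of CYP4A22 was fitted bidirectionally against vehicle.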

[7] = read-out: Cytochrome P450 7A1 (Homo sapiens) (UniProt P22680); experiment: LTEA_HepaRG_CYP7A1: Life Technologies and Expression Analysis (LTEA) Assay for Cytochrome P450 7A1 (CYP7A1) using HepaRG (AID 2283496)
Method in brief: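 Using 0.5% DMSO as vehicle and baseline, chemicals were tested in duplicate over an 8-point range from 100 uM on HepaRG cells for 48 h; qRT-PCR signals were normalised to ACTB, GAPDH and POLR2A.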

[8] = read-out: Glutathione S-Transferase (GSTA2), GSTA2 (gene 2939); experiment: LTEA_HepaRG_GSTA2: Life Technologies and Expression Analysis (LTEA) Assay for Glutathione S-Transferase (GSTA2) using HepaRG (AID 2283497)
Method in brief: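 Oxidative-stress marker GSTA2 is quantified by TaqMan qRT-PCR in HepaRG cultures treated 48 h across an eight-point range to 100 uM. Expression is normalized to endogenous controls and compared with 0.5% DMSO vehicle.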

[9] = read-out: Glutamate-cysteine ligase catalytic (GCLC), GCLC (gene 2729); experiment: LTEA_HepaRG_GCLC: Life Technologies and Expression Analysis (LTEA) Assay for Glutamate-cysteine ligase catalytic (GCLC) using HepaRG (AID 2283498)
Method in brief: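 Oxidative-stress marker GCLC is measured as mRNA change in human HepaRG liver cells after 48 h chemical treatment in 0.5% DMSO, eight concentrations from 100 uM. Activity is fitted bidirectionally against vehicle.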

[10] = read-out: growth arrest and DNA damage 45 (GADD45G), GADD45G (gene 10912); experiment: LTEA_HepaRG_GADD45G: Life Technologies and Expression Analysis (LTEA) Assay for growth arrest and DNA damage 45 (GADD45G) using HepaRG (AID 2283499)
Method in brief: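 Human hepatic HepaRG line treated 48 h with chemicals (eight concentrations, half-log steps from 100 uM); transcript induction or repression of GADD45G scored by qRT-PCR versus DMSO vehicle.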

[11] = read-out: Glutamate-cysteine ligase regulatory (GCLM), GCLM (gene 2730); experiment: LTEA_HepaRG_GCLM: Life Technologies and Expression Analysis (LTEA) Assay for Glutamate-cysteine ligase regulatory (GCLM) using HepaRG (AID 2283500)
Method in brief: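 HepaRG, 48 h dosing, 100 uM top, half-log x8, 0.5% DMSO vehicle. Readout: GCLM mRNA by TaqMan qRT-PCR, housekeeping-normalized (ACTB/GAPDH/POLR2A). Curves fit bidirectionally vs DMSO baseline.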

[12] = read-out: Glutathione S-transferase M3 (GSTM3), GSTM3 (gene 2947); experiment: LTEA_HepaRG_GSTM3: Life Technologies and Expression Analysis (LTEA) Assay for Glutathione S-transferase M3 (GSTM3) using HepaRG (AID 2283501)
Method in brief: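 Changes in GSTM3 expression, an oxidative-stress marker, were scored by bidirectional curve fitting against 0.5% DMSO vehicle. Human HepaRG cultures received chemicals for 48 h in duplicate, highest concentration 100 uM with half-log dilutions.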

[13] = read-out: Heat shock 70 kDa protein 1 (HSPA1A), gene 3303; experiment: LTEA_HepaRG_HSPA1A: Life Technologies and Expression Analysis (LTEA) Assay for Heat shock 70 kDa protein 1 (HSPA1A) using HepaRG (AID 2283502)
Method in brief: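 HepaRG, 48 h exposure, 8-pt half-log CRC from 100 uM in 0.5% DMSO, duplicates. Readout: TaqMan qRT-PCR of HSPA1A mRNA, housekeeping-normalized (ACTB/GAPDH/POLR2A). Bidirectional fit vs 0.5% DMSO baseline.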

[14] = read-out: 3-Hydroxy-3-Methylglutaryl-CoA Synthase 2 (HMGCS2), HMGCS2 (gene 3158); experiment: LTEA_HepaRG_HMGCS2: Life Technologies and Expression Analysis (LTEA) Assay for 3-Hydroxy-3-Methylglutaryl-CoA Synthase 2 (HMGCS2) using HepaRG (AID 2283504)
Method in brief: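 Expression of HMGCS2 in human HepaRG liver cells is measured by qRT-PCR 48 h after dosing (highest 100 uM, half-log series, 0.5% DMSO). Values come from bidirectional concentration-response fitting with DMSO as baseline.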

HGF (gene 3082) = experiment: LTEA_HepaRG_HGF: Life Technologies and Expression Analysis (LTEA) Assay for Hepatocyte Growth Facto (HGF) using HepaRG (AID 2283505)
Method in brief: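 Gain or loss of HGF mRNA in human HepaRG liver cells after 48 h chemical exposure; eight concentrations up to 100 uM with 0.5% DMSO vehicle, quantified by TaqMan qRT-PCR.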

[15] = read-out: Insulin Like Growth Factor 1 (IGF1), IGF1 (gene 3479); experiment: LTEA_HepaRG_IGF1: Life Technologies and Expression Analysis (LTEA) Assay for Insulin Like Growth Factor 1 (IGF1) using HepaRG (AID 2283506)
Method in brief: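 qRT-PCR readout of IGF1 mRNA, normalized to three housekeeping genes, after 48 h chemical exposure of HepaRG cells. Concentrations: 8-point half-log series, top 100 uM, 0.5% DMSO vehicle. Gain or loss fitted against DMSO baseline.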

[16] = read-out: Cytochrome P450 3A7 (Homo sapiens) (UniProt P24462); experiment: LTEA_HepaRG_CYP3A7: Life Technologies and Expression Analysis (LTEA) Assay for CYP3A7 using HepaRG (AID 2283492)
Method in brief: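 Cells were thawed, plated, cultured 48 h, then treated for a further 48 h with chemicals (eight-point half-log series from 100 uM, 0.5% DMSO). RNA was isolated and CYP3A7 expression quantified by qRT-PCR normalised to ACTB, GAPDH and POLR2A.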

[17] = read-out: Hypoxia-inducible factor 1-alpha (Homo sapiens) (UniProt Q16665); experiment: LTEA_HepaRG_HIF1A: Life Technologies and Expression Analysis (LTEA) Assay for Hypoxia-inducible factor 1 (HIF1A) Trancription factor using HepaRG (AID 2283503)
Method in brief: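 Gain- or loss-of-signal HIF1A mRNA changes are fitted against a DMSO baseline. HepaRG cultures receive eight concentrations, highest 100 uM, for 48 h in serum-free induction medium with 0.5% DMSO.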

[18] = read-out: Early growth response protein 1 (EGR1) transcription factor, EGR1 (gene 1958); experiment: LTEA_HepaRG_EGR1: Life Technologies and Expression Analysis (LTEA) Assay for Early growth response protein 1 (EGR1) transcription factor using HepaRG (AID 2283490)
Method in brief: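 EGR1 expression change in human HepaRG after 48 h chemical exposure, assessed by housekeeping-normalized qRT-PCR; concentration-response up to 100 uM, fitted in both directions against DMSO controls.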

Measured: AC50

Cytochrome P450 3A4 (Homo sapiens), sequence (P08684 whole entry, looked up): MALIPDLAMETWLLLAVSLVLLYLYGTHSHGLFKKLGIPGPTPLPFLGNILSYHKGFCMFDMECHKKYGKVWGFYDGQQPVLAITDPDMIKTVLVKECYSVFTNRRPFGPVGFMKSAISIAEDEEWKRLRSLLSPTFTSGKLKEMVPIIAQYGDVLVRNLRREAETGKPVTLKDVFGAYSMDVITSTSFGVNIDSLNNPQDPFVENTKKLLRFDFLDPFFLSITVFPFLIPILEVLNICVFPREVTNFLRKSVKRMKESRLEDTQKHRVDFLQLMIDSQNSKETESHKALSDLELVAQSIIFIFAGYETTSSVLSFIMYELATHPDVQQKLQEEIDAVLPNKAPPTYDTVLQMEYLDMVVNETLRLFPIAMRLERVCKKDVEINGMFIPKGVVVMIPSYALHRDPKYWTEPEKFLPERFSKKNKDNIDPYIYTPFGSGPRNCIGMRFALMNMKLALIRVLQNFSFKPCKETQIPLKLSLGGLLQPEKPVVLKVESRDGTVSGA
Cytochrome P450 3A7 (Homo sapiens), sequence (P24462 whole entry, looked up): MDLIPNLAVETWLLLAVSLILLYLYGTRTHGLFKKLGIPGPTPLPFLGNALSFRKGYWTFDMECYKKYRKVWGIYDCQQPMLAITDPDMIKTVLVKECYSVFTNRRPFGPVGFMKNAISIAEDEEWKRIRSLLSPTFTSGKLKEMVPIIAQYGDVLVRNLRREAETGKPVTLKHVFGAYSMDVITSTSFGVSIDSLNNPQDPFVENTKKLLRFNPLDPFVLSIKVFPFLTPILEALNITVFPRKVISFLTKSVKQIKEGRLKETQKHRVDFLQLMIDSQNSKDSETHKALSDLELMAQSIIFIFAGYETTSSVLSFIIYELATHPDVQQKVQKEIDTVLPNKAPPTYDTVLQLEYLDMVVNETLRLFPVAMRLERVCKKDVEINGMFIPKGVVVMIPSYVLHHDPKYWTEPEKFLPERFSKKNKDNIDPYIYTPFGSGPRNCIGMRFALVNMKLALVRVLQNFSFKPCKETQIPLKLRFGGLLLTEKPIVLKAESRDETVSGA
Hypoxia-inducible factor 1-alpha (Homo sapiens), sequence (Q16665 whole entry, looked up): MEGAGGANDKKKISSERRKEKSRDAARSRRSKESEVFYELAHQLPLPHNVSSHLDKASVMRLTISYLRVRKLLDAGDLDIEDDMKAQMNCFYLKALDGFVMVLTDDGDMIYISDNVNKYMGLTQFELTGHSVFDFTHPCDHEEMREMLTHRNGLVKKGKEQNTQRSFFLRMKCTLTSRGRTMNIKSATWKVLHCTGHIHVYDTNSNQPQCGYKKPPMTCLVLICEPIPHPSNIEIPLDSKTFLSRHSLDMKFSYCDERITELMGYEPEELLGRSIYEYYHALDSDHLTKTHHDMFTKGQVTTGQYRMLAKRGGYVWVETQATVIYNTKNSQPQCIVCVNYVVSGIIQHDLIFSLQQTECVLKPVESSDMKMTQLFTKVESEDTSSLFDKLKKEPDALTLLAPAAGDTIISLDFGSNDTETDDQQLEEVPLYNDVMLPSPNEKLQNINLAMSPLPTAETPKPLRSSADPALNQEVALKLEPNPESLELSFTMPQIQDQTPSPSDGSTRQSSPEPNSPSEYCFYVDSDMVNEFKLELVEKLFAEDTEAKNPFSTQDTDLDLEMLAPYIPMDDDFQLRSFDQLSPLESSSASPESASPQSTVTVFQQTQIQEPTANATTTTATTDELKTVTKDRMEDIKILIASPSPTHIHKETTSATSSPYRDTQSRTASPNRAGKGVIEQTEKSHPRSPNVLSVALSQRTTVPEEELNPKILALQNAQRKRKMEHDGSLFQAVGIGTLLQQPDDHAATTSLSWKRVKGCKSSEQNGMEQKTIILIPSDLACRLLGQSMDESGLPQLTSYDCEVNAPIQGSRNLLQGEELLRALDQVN

CN(C)[C@@H]1C(=O)C(C(N)=O)=C(O)[C@@]2(O)C(=O)C3=C(O)c4c(O)cccc4[C@@](C)(O)[C@H]3[C@H](O)[C@@H]12
active: [6] 50 µM
inactive: [1] | [2] | [3] | [4] | CYP3A5 (gene 1577) | [5] | [6] | [7] | [8] | [9] | [10] | [11] | [12] | [13] | [14] | HGF (gene 3082) | [15]

FC(F)C(F)(F)OCC(Cn1cncn1)c1ccc(Cl)cc1Cl (centres undefined)
inactive: [3] | [9]
active: [1] 35.2 µM | [2] 28.7 µM | [16] 49.8 µM | CYP3A5 (gene 1577) 83 µM | [5] 34.8 µM | [6] 16.6 µM | [7] 44.6 µM | [8] 38.7 µM | [10] 11.1 µM | [11] 13 µM | [12] 73.6 µM | [13] 83.4 µM | [17] 76.4 µM | [14] 39.5 µM | HGF (gene 3082) 87.2 µM | [15] 33.4 µM

CC(C1CC1)C(O)(Cn1cncn1)c1ccc(Cl)cc1 (centres undefined)
active: [1] 3.9 µM | [2] 72.3 µM | [5] 12.5 µM | [6] 44.9 µM | [7] 18.8 µM | [8] 76.7 µM | [14] 83.6 µM | [15] 37 µM
not listed: [16] | [18]
inactive: all other assays above

C=C(C)[C@H]1Cc2c(ccc3c2O[C@@H]2COc4cc(OC)c(OC)cc4[C@@H]2C3=O)O1
inactive: [9]
active: [2] 1.27 µM | [3] 50 µM | [4] 1 µM | CYP3A5 (gene 1577) 11.5 µM | [5] 1.25 µM | [6] 0.834 µM | [7] 3.69 µM | [8] 3 µM | [10] 1.18 µM | [11] 2.57 µM | [12] 23.9 µM | [13] 28.9 µM | [17] 23.8 µM | [14] 1.7 µM | HGF (gene 3082) 22.8 µM | [15] 1.03 µM

CNC(=O)ON=C(C)SC
not listed: [16] | [18]
inactive: all other assays above

COP(=O)(NC(C)=O)SC (centres undefined)
not listed: [16] | [18]
inactive: all other assays above

CCC(=O)Nc1ccc(Cl)c(Cl)c1
active: [5] 9.92 µM | [8] 72.5 µM | [11] 50 µM
not listed: [18]
inactive: all other assays above

CCOP(=S)(Oc1cnc(C(C)(C)C)nc1)OC(C)C (centres undefined)
active: [1] 13.9 µM | [5] 2.01 µM | [7] 4.63 µM | [14] 14 µM | [15] 44.6 µM
not listed: [18]
inactive: all other assays above

CCOP(=S)(OCC)Oc1ccc2c(C)c(Cl)c(=O)oc2c1
active: [2] 80.3 µM | [5] 24.6 µM | [6] 50 µM | [7] 15.5 µM | [8] 82 µM | [10] 50 µM | [14] 51.8 µM | [15] 33.8 µM
not listed: [1] | [16] | [18]
inactive: all other assays above

O=C(O)c1cc(Oc2ccc(C(F)(F)F)cc2Cl)ccc1[N+](=O)[O-]
active: [16] 50 µM | CYP3A5 (gene 1577) 50 µM | [5] 20.3 µM | [14] 50 µM
not listed: [1] | [15] | [18]
inactive: all other assays above

CCOC(=O)COc1cc(-c2nn(C)c(OC(F)F)c2Cl)c(F)cc1Cl
active: [1] 22.8 µM
not listed: [16] | [18]
inactive: all other assays above

O=c1ccc(=O)[nH][nH]1
not listed: [16] | [18]
inactive: all other assays above

CCOP(=S)(OCC)Oc1cc(C)nc(C(C)C)n1
active: [15] 27.3 µM
not listed: [1]
inactive: all other assays above
